Data taken from PubChem BioAssay (NCATS).
Results filed as inconclusive are left out. Active and inactive are the calls of the source. Calls come from the whole dose curve; as a rule, active = well fitted curve in the direction sought with a large enough effect; inconclusive = small, poorly fitted or top-dose-only effect, or another doubt; inactive = no such curve, though single readings can be large; an effect the other way counts as inactive or inconclusive.

Assays:
[1] = Quantitative High-Throughput drug screen in 47 multiple myeloma cell lines against the NCATS MIPE library collection: Karpas620_DSMZ cell viability assay (AID 1918959); note: nearly all actives have a fitted effect of over 30% in size; note: potency is the fitted concentration of half-maximal effect
How it was run: (§1)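 Approved and investigational drugs from MIPE 4.0 were added by pin tool to 500 cells per well. After 48 hours at 37C, ATP-based CellTiter-Glo luminescence indicated remaining viability.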

[2] = Quantitative High-Throughput drug screen in 47 multiple myeloma cell lines against the NCATS MIPE library collection: JIM3_ECACC cell viability assay (AID 1918963; note: nearly all actives have a fitted effect of over 35% in size; note: potency is the fitted concentration of half-maximal effect)
How it was run: as §1

[3] = Quantitative High-Throughput drug screen in 47 multiple myeloma cell lines against the NCATS MIPE library collection: INA6_PLB cell viability assay (AID 1918965; note: nearly all actives have a fitted effect of over 55% in size; note: potency is the fitted concentration of half-maximal effect)
How it was run: (§2)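 Inhibition of cell viability is measured here. Each line was plated at 500 cells per well, treated with MIPE 4.0 drugs, kept 48 hours at 37C, then assayed for ATP content by CellTiter-Glo luminescence.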

[4] = Quantitative High-Throughput drug screen in 47 multiple myeloma cell lines against the NCATS MIPE library collection: JJN3_DSMZ cell viability assay (AID 1918966; note: nearly all actives have a fitted effect of over 50% in size; note: potency is the fitted concentration of half-maximal effect)
How it was run: (§3)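 CellTiter-Glo ATP luminescence gave viability after 48 h compound treatment at 37C of 500 multiple myeloma cells per well. Normalisation used DMSO-only wells as 100% and media-only wells as 0% viability; primary qHTS of approved and investigational drugs.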

[5] = Quantitative High-Throughput drug screen in 47 multiple myeloma cell lines against the NCATS MIPE library collection: KMS12BM_JCRB cell viability assay (AID 1918971); note: potency is the fitted concentration of half-maximal effect; nearly all actives have a fitted effect of over 35% in size
How it was run: as §1

[6] = Quantitative High-Throughput drug screen in 47 multiple myeloma cell lines against the NCATS MIPE library collection: KMS20_JCRB cell viability assay (AID 1918973); note: potency is the fitted concentration of half-maximal effect; nearly all actives have a fitted effect of over 45% in size
How it was run: as §3

[7] = Quantitative High-Throughput drug screen in 47 multiple myeloma cell lines against the NCATS MIPE library collection: MMM1_PLB cell viability assay (AID 1918976); note: potency is the fitted concentration of half-maximal effect; nearly all actives have a fitted effect of over 35% in size
How it was run: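 ATP-based luminescence (CellTiter-Glo, 5 min RT incubation) quantified surviving cells following two days' treatment with MIPE 4.0 agents at 37 °C, 5% CO2.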

[8] = Quantitative High-Throughput drug screen in 47 multiple myeloma cell lines against the NCATS MIPE library collection: KMS12PE_JCRB cell viability assay (AID 1918972); note: nearly all actives have a fitted effect of over 30% in size; note: potency is the fitted concentration of half-maximal effect
How it was run: as §2

[9] = Quantitative High-Throughput drug screen in 47 multiple myeloma cell lines against the NCATS MIPE library collection: H1112_PLB cell viability assay (AID 1918967; note: nearly all actives have a fitted effect of over 30% in size; note: potency is the fitted concentration of half-maximal effect)
How it was run: as §3

[10] = Quantitative High-Throughput drug screen in 47 multiple myeloma cell lines against the NCATS MIPE library collection: Karpas25_ECACC cell viability assay (AID 1918968; note: nearly all actives have a fitted effect of over 35% in size; note: potency is the fitted concentration of half-maximal effect)
How it was run: as §3

[11] = Quantitative High-Throughput drug screen in 47 multiple myeloma cell lines against the NCATS MIPE library collection: KMS27_JCRB cell viability assay (AID 1918970); note: nearly all actives have a fitted effect of over 30% in size; note: potency is the fitted concentration of half-maximal effect
How it was run: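 Each line is seeded at 500 cells per well and treated with library compounds for 48 hours under 37 °C, 5% CO2. CellTiter-Glo is then added for 5 min at room temperature before median relative luminescence is recorded.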

[12] = Quantitative High-Throughput drug screen in 47 multiple myeloma cell lines against the NCATS MIPE library collection: JIM1_ECACC cell viability assay (AID 1918964; note: potency is the fitted concentration of half-maximal effect)
How it was run: as §3

[13] = Quantitative High-Throughput drug screen in 47 multiple myeloma cell lines against the NCATS MIPE library collection: KMS21BM_JCRB cell viability assay (AID 1918974); conditions: ATP luminescence, 48 h; viability: at 45.8 µM (top of the series) unless noted; note: potency is the fitted concentration of half-maximal effect
How it was run: as §3

[14] = Quantitative High-Throughput drug screen in 47 multiple myeloma cell lines against the NCATS MIPE library collection: KMM1_JCRB cell viability assay (AID 1918960); note: nearly all actives have a fitted effect of over 30% in size; note: potency is the fitted concentration of half-maximal effect
How it was run: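 Each line was plated at 500 cells/well and treated 48 h with library drugs. Viability came from CellTiter-Glo luminescence relative to DMSO and cell-free medium controls.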

[15] = Quantitative High-Throughput drug screen in 47 multiple myeloma cell lines against the NCATS MIPE library collection: KMS26_JCRB cell viability assay (AID 1918975); note: nearly all actives have a fitted effect of over 45% in size; note: potency is the fitted concentration of half-maximal effect
How it was run: as §1

[16] = Quantitative High-Throughput drug screen in 47 multiple myeloma cell lines against the NCATS MIPE library collection: Karpas417_ECACC cell viability assay (AID 1918961); conditions: Karpas417 myeloma viability, CellTiter-Glo ATP luminescence, 48 h; viability (% of DMSO): at 45.8 µM (top of the series); note: potency is the fitted concentration of half-maximal effect
How it was run: as §2

[17] = Quantitative High-Throughput drug screen in 47 multiple myeloma cell lines against the NCATS MIPE library collection: KHM11_PLB cell viability assay (AID 1918962); note: nearly all actives have a fitted effect of over 35% in size; note: potency is the fitted concentration of half-maximal effect
How it was run: as §1

[18] = Quantitative High-Throughput drug screen in 47 multiple myeloma cell lines against the NCATS MIPE library collection: ARD_JJKsccE7 cell viability assay (AID 1918929)
How it was run: as §3

Measured: Potency

CC(C)n1nc(-c2ccc3oc(N)nc3c2)c2c(N)ncnc21
active: [1] 1.18 µM | [2] 0.0074 µM | [3] 0.0093 µM | [4] 0.0074 µM | [5] 0.0526 µM | [6] 0.0418 µM | [7] 0.0026 µM

O=C(O)c1ccc(-c2cc3cccnc3c(-c3ccc4nonc4c3)n2)cc1
active: [3] 20.9 µM | [5] 20.9 µM | [8] 20.9 µM | [6] 11.8 µM | [7] 26.4 µM

CCNc1cc(NC2CCC(O)CC2)nc(Nc2ccc3c(ccn3Cc3ccccc3)c2)n1 (configuration not stated)
active: [2] 20.9 µM | [9] 18.7 µM | [10] 18.7 µM | [11] 16.6 µM | [6] 37.2 µM

CO[C@H]1C[C@@H]2CC[C@@H](C)[C@@](O)(O2)C(=O)C(=O)N2CCCC[C@@H]2C(=O)O[C@H]([C@@H](C)C[C@@H]2CC[C@H](O)[C@H](OC)C2)CC(=O)[C@H](C)C=C(C)[C@@H](O)[C@@H](OC)C(=O)[C@H](C)C[C@H](C)C=CC=CC=C1C
inactive: [2]
active: [1] 16.6 µM | [10] 18.7 µM

COc1ccc(Cc2nccc3cc(OC)c(OC)cc23)cc1OC
active: [12] 16.6 µM | [4] 16.6 µM | [5] 16.6 µM | [7] 23.5 µM
inactive: [13]

Cc1c(NC(=O)c2ccc(C(C)(C)C)cc2)cccc1-c1cn(C)c(=O)c(Nc2ccc(C(=O)N3CCOCC3)cc2)n1
active: [1] 9.35 µM | [14] 6.62 µM | [2] 13.2 µM | [4] 14.8 µM | [10] 16.6 µM | [5] 23.5 µM | [8] 5.26 µM | [15] 16.6 µM | [7] 26.4 µM

O=C1NC(=O)C(=Cc2ccc(-c3ccc(F)cc3)o2)S1
inactive: [1] | [17] | [3] | [11]
active: [16] 1.66 µM | [8] 4.18 µM | [13] 2.09 µM | [7] 11.8 µM

CC[C@]1(O)C[C@@H]2CN(CCc3c([nH]c4ccccc34)[C@@](C(=O)OC)(c3cc4c(cc3OC)N(C=O)[C@@H]3C45CCN4CC=C[C@](CC)([C@H]45)[C@@H](OC(C)=O)[C@]3(O)C(=O)OC)C2)C1 (some centres not stated)
inactive: [1] | [14] | [16] | [12] | [11] | [8]
active: [4] 20.9 µM | [5] 18.7 µM | [15] 23.5 µM

C[C@H](NC(=O)c1sccc1OCc1ccc(Cl)cc1)c1ccccc1
inactive: [18] | [11] | [8]
active: [3] 26.4 µM | [10] 16.6 µM | [5] 18.7 µM | [7] 16.6 µM

COc1ccc(-n2c(C)c([N+](=O)[O-])c3ccc(O)cc32)cc1
active: [10] 26.4 µM
inactive: [1] | [14] | [2] | [9]

COc1ccc2cc(-c3nc(-c4ccc(S(C)=O)cc4)[nH]c3-c3ccncc3)ccc2c1 (configuration not stated)
active: [1] 18.7 µM | [14] 23.5 µM | [2] 23.5 µM | [3] 14.8 µM | [6] 7.43 µM

c1ccc2c(-c3cnn4cc(-c5ccc(N6CCNCC6)cc5)cnc34)ccnc2c1
active: [3] 2.35 µM | [9] 3.32 µM | [5] 14.8 µM

CC(C)(C)Cn1c(N)nc2ccc(-c3[nH]c(C(C)(C)C)nc3-c3ccc(F)cc3)nc21
active: [4] 20.9 µM | [9] 20.9 µM | [5] 23.5 µM
inactive: [1] | [12] | [11] | [8]

Cc1ccc(/C=N/NC(=O)c2ccccc2Oc2ccccc2)o1
active: [2] 23.5 µM | [5] 23.5 µM | [6] 16.6 µM

Nc1nc(F)nc2c1ncn2[C@@H]1O[C@H](COP(=O)(O)O)[C@@H](O)[C@H]1O
inactive: [14] | [2] | [3] | [4] | [9] | [11] | [15]
active: [1] 18.7 µM | [16] 4.18 µM | [10] 13.2 µM | [5] 16.6 µM

O=C(Nc1cccc(Br)c1)c1cccc(S(=O)(=O)N2CCCCCC2)c1
active: [1] 20.9 µM | [14] 16.6 µM | [12] 7.43 µM | [3] 18.7 µM | [4] 20.9 µM | [5] 20.9 µM | [8] 10.5 µM

CC(C)[C@H](CO)Nc1nc(Nc2ccc(C(=O)O)c(Cl)c2)c2ncn(C(C)C)c2n1
active: [17] 14.8 nM | [3] 0.059 µM | [7] 23.5 µM

CO[C@H]1C[C@@H]2CC[C@@H](C)[C@@](O)(O2)C(=O)C(=O)N2CCCC[C@@H]2C(=O)O[C@H]([C@H](C)C[C@@H]2CC[C@H](OC(=O)C(C)(CO)CO)[C@H](OC)C2)CC(=O)[C@H](C)C=C(C)[C@@H](O)[C@@H](OC)C(=O)[C@H](C)C[C@H](C)C=CC=CC=C1C
active: [1] 9.35 µM | [2] 20.9 µM | [10] 13.2 µM | [6] 11.8 µM

O=C(N[C@@H](c1ccccc1)[C@@H]1CCCCN1)c1cccc(C(F)(F)F)c1Cl
active: [9] 14.8 µM | [5] 7.43 µM | [8] 23.5 µM
inactive: [1] | [14] | [2] | [12] | [3] | [4] | [10]

CO[C@H]1C=CO[C@@]2(C)Oc3c(C)c(O)c4c(O)c(c5c(c4c3C2=O)NC2(CCN(CC(C)C)CC2)N=5)=NC(=O)C(C)=CC=C[C@H](C)[C@H](O)[C@@H](C)[C@@H](O)[C@@H](C)[C@H](OC(C)=O)[C@H]1C
inactive: [2] | [12] | [9] | [15]
active: [10] 16.6 µM | [8] 11.8 µM

O=c1cc(-c2ccccc2)oc2cc(O)c(O)c(O)c12
inactive: [1] | [14] | [8]
active: [9] 20.9 µM | [10] 20.9 µM | [7] 23.5 µM

O=C(NOCC(O)CO)c1cc(Br)c(F)c(F)c1Nc1ccc(I)cc1F (configuration not stated)
active: [9] 0.118 µM
inactive: [1] | [11] | [15]
